FLuc counter – counter-screen for miR-21 project: firefly luciferase inhibitors or activators | purified FLuc, Km substrates, luminescence inhibition | 6.9% of 360,000 active | Potency, µM (titrated, usually from 57.5 µM), usual class: inhibitors | AID 588342 | P08659; also: nearly all actives have a fitted effect of over 55% in size
Target sequence (P08659 whole entry, looked up): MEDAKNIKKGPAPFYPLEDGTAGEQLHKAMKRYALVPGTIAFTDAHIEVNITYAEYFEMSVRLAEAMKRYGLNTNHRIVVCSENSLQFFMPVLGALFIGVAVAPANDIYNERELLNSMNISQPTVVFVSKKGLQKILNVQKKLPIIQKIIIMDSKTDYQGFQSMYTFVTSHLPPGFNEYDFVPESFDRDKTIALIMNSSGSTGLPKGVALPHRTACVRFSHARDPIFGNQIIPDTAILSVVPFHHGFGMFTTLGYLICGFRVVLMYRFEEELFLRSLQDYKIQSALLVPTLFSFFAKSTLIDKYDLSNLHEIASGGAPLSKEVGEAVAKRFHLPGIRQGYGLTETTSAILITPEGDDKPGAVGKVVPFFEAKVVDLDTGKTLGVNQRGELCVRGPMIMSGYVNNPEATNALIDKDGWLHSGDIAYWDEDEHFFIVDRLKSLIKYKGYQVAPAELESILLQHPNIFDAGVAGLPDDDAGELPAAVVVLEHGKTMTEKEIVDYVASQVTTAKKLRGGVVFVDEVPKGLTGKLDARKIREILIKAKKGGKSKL
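Biochemical qHTS of compounds, final roughly 60 µM downward over six points, against 10 nM purified firefly luciferase using Km concentrations of substrates (10 uM D-luciferin, 10 uM ATP) in Tris acetate pH 7.5 buffer; luminescence output.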
SMN2 splice enh – increases expression of the SMN2 splice variant. 2.8% of 210,000 active. HEK293 SMN2-luciferase splicing reporter, luminescence, 30-36 h. Potency, µM (titrated, usually from 46.1 µM), most hits filed as activators; also: nearly all actives have a fitted effect of over 55% in size
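HEK293 cells carry an SMN2 minigene-luciferase reporter in which exon 7 inclusion puts luciferase in frame. Cells were seeded at 2000 cells/well, attached for 10-12 hours, then exposed to compounds for 30-36 hours at 37C before ONE-Glo luminescence.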
ELG1 repair inh – inhibitors of ELG1-dependent DNA repair in HEK293T cells; Potency, µM (highest dose often 46.1 µM), most hits filed as inhibitors; HEK293T ELG1-luciferase reporter, luminescence, 16 h; DNA damage induced by 5-fluorouridine; 2.3% of 330,000 active; also: nearly all actives have a fitted effect of over 55% in size
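Cells (2,000 per well) received 5-fluorouridine plus test compound or DMSO and were incubated 16 hr at 37 °C, 5% CO2. Luciferase activity was read by luminescence 30 min after ONE-Glo addition; signal suppression marked inhibition of damage-induced ELG1 function.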
Rab9 prom act – activators of Rab9 promoter; Huh7 Rab9 promoter-luciferase reporter, luminescence, 24 h; Potency, µM (series often up to 9.22 µM), hits mostly activators; 2.8% of 320,000 active; also: nearly all actives have a fitted effect of over 60% in size
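Huh7 cells stably carrying a Rab9 promoter-luciferase reporter, 1500 cells per well in OP-MEM I with 10% FBS, treated with compound 24 hours at 37C. Luciferase activity read by luminescence after 10 minutes with Amplite reagent.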
ELG1 genotox – inducers of genotoxicity in HEK293T ELG1-luciferase cells; Potency, µM (series often up to 46 µM), most hits filed as activators; HEK293T ELG1-luciferase reporter, luminescence, 16 h; 1.3% of 330,000 active; also: nearly all actives have a fitted effect of over 60% in size
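Step 1: seed 2,000 HEK293T ELG1-luciferase cells per well. Step 2: add compound or DMSO, incubate 16 hr at 37 °C. Step 3: ONE-Glo, 30 min at room temperature, read luminescence.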
NPC1 prom act – NPC1 promoter activation. Potency, µM (top dose mostly 9.22 µM), actives largely listed as activators. 2.4% of 320,000 active. Huh7 NPC1 promoter luciferase reporter, 24 h; also: nearly all actives have a fitted effect of over 60% in size
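Stably transfected Huh7 (NPC1 promoter→luciferase), 1500 cells/well in Opti-MEM + 10% FBS, 2 h settle, then compound 24 h at 37 °C. Luminescence after 10 min with Amplite reagent.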
Numbers stand for hits; n = inactive; u = inconclusive; x = not tested or not shown; [ ] = another dose, or the depositor's remark. Rows were chosen to be rich in hits. Some 9.3% of all compounds tested hit in one or more screens of this group. Calls follow the shape of the dose curve; as a rule, active = well fitted curve in the direction sought with a large enough effect; inconclusive = small, poorly fitted or top-dose-only effect, or another doubt; inactive = no such curve, though single readings can be large; an effect the other way counts as inactive or inconclusive.

SMILES | FLuc counter | SMN2 splice enh | ELG1 repair inh | Rab9 prom act | ELG1 genotox | NPC1 prom act
Cc1ccc(S(=O)(=O)N(C)C)cc1NC(=O)c1cc(-c2ccco2)nc2ccccc12 | n | x | n | n | u | n
Cc1ccc(S(=O)(=O)c2c(C)nn(-c3ccccc3)c2OC(=O)c2ccccc2F)cc1 | u | n | x | x | x | x
CCCC(=O)Nc1nc(C(=O)OCC)cs1 | n | n | n | n | n | n
COC(=O)c1ccc(-c2noc(CN3C[C@H]4CC[C@H]3C4)n2)cc1 | 21µM | x | u | u | u | u
COc1ccc(NC(=O)COC(=O)c2ccc3c(c2)OCCO3)cc1OC | n | x | n | n | n | n
Cc1ccc(C(=O)Nc2nccc(-c3cccs3)n2)cc1 | 13.5µM | n | n | n | n | n
O=C(Nc1ccc2c(c1)OCO2)Nc1ccc(Cl)cc1Cl | 4.8µM | u | u | u | u | u
Cc1onc(-c2c(F)cccc2Cl)c1C(=O)N1CCSCC1 | n | x | n | n | n | n
N#CCCn1c(=O)c(-c2ccccc2)nc2cnc(N3CCNCC3)nc21 | x | n | x | x | x | x
O=C(CCCN1C(=O)/C(=C/c2ccccc2Cl)SC1=S)NNC(=O)c1cccnc1 | 13µM | x | n | n | n | n
COC(=O)Cn1c(=NC(=O)c2cc(-c3cccs3)nc3ccccc23)sc2cc(S(N)(=O)=O)ccc21 | n | n | 9.2µM | n | n | n
CCOC(=O)C1CCCN(C(=O)/C=C/c2ccc(Cl)cc2)C1 (configuration not stated) | n | n | n | n | n | n
Cn1ccc(NC(=O)Nc2ccc(Cl)cc2Cl)n1 | 15µM | 14µM | u | u | u | u
C/C(=N\NC(=O)c1cc(C)oc1C)c1ccc(N2CCOCC2)cc1 | n | n | u | n | n | n
Cc1ccc(NC(=S)NC2CCCC2)cc1C | u | u | u | u | n | n
Cc1noc(C)c1NC(=O)Nc1cccc2c1O[C@@H](CN(C)C(=O)Nc1ccc3c(c1)OCO3)[C@@H](C)CN([C@H](C)CO)C2=O | x | x | n | x | n | x
COc1cc(NC(=O)CC2C(=O)N(c3cccc(C)c3)C(=O)N2Cc2ccc(F)cc2)cc(OC)c1 (configuration not stated) | n | x | x | x | x | x
Oc1ccc(/C=N/Nc2cc(N3CCCC3)nc(N3CCCC3)n2)cc1 | n | n | n | n | n | n
Cc1ccccc1C(=O)Nc1nc2nc(C)c(C)c(=O)n2[nH]1 | n | n | x | x | x | x
Cc1ccc(NC(=O)CSc2ccc(-c3ccc(-n4cccn4)cc3)nn2)c(C)c1 | n | x | u | n | n | n
On1c(-c2ccccc2)nc2ccc(Cl)cc21 | 17µM | 13µM | u | u | n | u
Cc1ccc(S(=O)(=O)N/N=C/c2cc([N+](=O)[O-])ccc2O)cc1[N+](=O)[O-] | 13.5µM | n | u | n | n | n
COc1ccc(OC(C)C(=O)NCc2nc(-c3cccc(C)c3)no2)cc1 (configuration not stated) | n | n | x | x | x | x
Nc1c(-c2ccccc2)n[nH]c1-c1ccccc1 | n[2.3 µM] | 12.6µM | u | u | u | 2.82µM
CN(C)c1oc(/C=C/c2ccccc2)nc1C#N | 17µM | 13µM | u | u | u | u
SMILES | FLuc counter | SMN2 splice enh | ELG1 repair inh | Rab9 prom act | ELG1 genotox | NPC1 prom act
O=C(/C=C/Nc1ccc(Oc2ccccc2Cl)cc1)c1ccco1 | 3.4µM | 16µM | u | 2.2µM | u | 3.5µM
Cn1ccc2c(OCC(=O)NCc3ccc(F)cc3)cccc2c1=O | n | x | x | x | x | x
CCOc1cc(-c2c(C#N)c(N)nc3c2CCc2ccccc2-3)ccc1O | n | 13µM | n | n | n | n
C=C(C)Cn1cnc2c(oc3nc4c(cc32)CCCC4)c1=O | 21.3µM | x | u | 1.58µM | u | 2.51µM
COc1cc(CN(C2CCCCC2C)S(=O)(=O)c2ccc(S(=O)(=O)NC3CC3)cc2)cc(OC)c1OC (configuration not stated) | n | n | 18.4µM | n | n | n
Oc1oc(-c2ccccc2)nc1/C=N/c1nccs1 | 12µM | u | u | n | n | n
CC(C)Cc1nnc(NC(=O)CCC(=O)Nc2ccccc2F)s1 | n | x | n | n | n | n
O=C(COc1ccc(F)cc1)Nc1c(C(=O)N2CCC(N3CCCCC3)CC2)oc2ccccc12 | n | x | n | n | n | n
COc1cc(C=O)ccc1OCCCCOc1ccccc1[N+](=O)[O-] | n | n | n | n | n | n
COC(=O)c1ccc(Oc2c(F)c(F)nc(N3CCOCC3)c2F)cc1 | n | n | u | n | n | n
Cc1c(C(=O)NCCc2ccccc2)oc2ccccc12 | 2.1µM | x | u | 0.71µM | 2.1µM | 0.79µM
C=CCC[C@H](Cc1ccc(F)cc1)C(=O)OC[C@H](Cc1c[nH]c2ccccc12)NC(=O)[C@H](CC=C)CC(=O)N(CCO)Cc1ccccc1 | x | x | 20.6µM | x | n | x
COc1ccc(-c2cc(=O)c3c(O)cc(O)c(-c4cc(-c5cc(=O)c6c(O)cc(O)cc6o5)ccc4OC)c3o2)cc1 | x | n | x | x | x | x
CCOC(=O)CCNC(=O)Nc1ccc2nc(C)n(Cc3ccc(Cl)cc3)c(=O)c2c1 | n | n | 15µM | n | n | n
Cc1cnc(NC(=O)CC(C)c2ccccc2)s1 (configuration not stated) | u | x | u | n | n | n
COc1ccc(NC(=O)c2nnn(Cc3ccccc3C)c2N)c(OC)c1 | n | n | x | x | x | x
COC(=O)CCC(=O)OC1(C)C(=O)C=C2C=C(c3ccc(C#N)cc3)OC=C2C1=O (configuration not stated) | x | n | x | x | x | x
Cc1ccc(Nc2ncc3c(n2)CC(C)(C)CC3=O)cc1 | 12µM | 11µM | u | 1.6µM | u | 2.2µM
CCOC(=O)C1C(=O)CC(C)(O)C(C(=O)OCC)C1c1ccc(C)s1 (configuration not stated) | n[2.3 µM] | n | u | u | n | 4.5µM
COc1cc(/C=N/Nc2nc(C)nc3c2cnn3-c2ccccc2)ccc1O | u | n | 16.4µM | n | n | n
Cc1nc(N2CCCCC2)nc(N2CCCCC2)c1C=O | n | n | n | n | n | n
COc1ccc(C(=O)N2CCc3cc(OC)c(OC)cc3C2c2ccc(OC)c(OC)c2)cc1 (configuration not stated) | n | x | n | n | n | n
COc1ccc(OC)c(-c2csc(NC(=O)Cc3ccc(F)cc3)n2)c1 | 17µM | x | n | n | n | n
O=C(/C=C/Nc1ccc(F)c(Cl)c1)c1ccco1 | 5.36µM | u | u | n | 4.11µM | n
CC(=O)N1CCN(C(=O)c2cc3ccccc3o2)CC1 | n | x | u | n | n | n
COCCCN1C(=O)c2ccc(C(=O)Nc3ccc(OC)cc3)cc2C1=O | 8.49µM | n | n | n | n | n
Cc1ccc(NC(=O)c2cccc3ccccc23)cc1 | 15µM | x | u | u | n | u
CCOC(=O)c1sc(NC(=O)c2cc3c(s2)CCC(C)C3)nc1C (configuration not stated) | 4.78µM | n | u | n | 10.3µM | n

From PubChem
